The panel holds about 83,000 compounds, 20% with a hit somewhere; the sample as a whole holds those more often.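 Compound tested at a single concentration for 48 hours in 96-well plates; a percent growth value below 10 was scored as active.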 Unmarked numbers belong to inactive results. The source made the active and inactive calls.
Assays:
Assay in all cases: NCI-60 one-dose screen, 48 h (100 = growth as untreated, 0 = no growth, -100 = all killed)
Conditions in all cases: 10 µM unless noted
SK-MEL-2 melanoma = test system: SK-MEL-2 melanoma
EKVX NSCLC = test system: EKVX NSCLC
SN12C renal = test system: SN12C renal
UO-31 renal = test system: UO-31 renal
ACHN renal = test system: ACHN renal
CAKI-1 renal = test system: CAKI-1 renal
A498 renal = test system: A498 renal
MOLT-4 leukemia = test system: MOLT-4 leukemia
CCRF-CEM leukemia = test system: CCRF-CEM leukemia
TK-10 renal = test system: TK-10 renal

Structure (SMILES)	growth (SK-MEL-2 melanoma)	growth (EKVX NSCLC)	growth (SN12C renal)	growth (UO-31 renal)	growth (ACHN renal)	growth (CAKI-1 renal)	growth (A498 renal)	growth (MOLT-4 leukemia)	growth (CCRF-CEM leukemia)	growth (TK-10 renal)
CCOc1ccccc1-c1cc(-c2cccs2)c(C#N)c(=O)[nH]1	98.4%	97.5%	83.3%	68.8%	95.6%	76.1%	70.2%	92.9%	–	–
Nc1n[nH]c(-c2cc(Cl)ccc2O)c1-c1ccccc1	75.9%	72.6%	86.5%	61.9%	61.3%	79.7%	101%	72.7%	85.2%	–
COc1ccc(-c2nc(SCC(=O)Nc3nc(-c4ccccc4)cs3)[nH]c(=O)c2C#N)cc1	90.5%	101%	108%	59%	104%	82.8%	80.4%	89.9%	97.2%	–
Cc1cccc(Cc2cnc(NC(=O)/C=C/c3ccco3)s2)c1	30.8%	33.7%	29.3%	37.3%	35.3%	30.4%	13.8%	15.9%	–	–
O=C1Nc2ccccc2/C1=C/c1cn(C(=O)c2c(Cl)cccc2Cl)c2ccccc12	39.9%	81.5%	56.1%	50.7%	43.6%	18.7%	52.5%	43.9%	70.5%	–
COc1ccccc1N1C(=O)/C(=C/C2=Cc3ccccc3OC2)SC1=S	110%	95.3%	97.4%	88.3%	96.9%	85.2%	40.7%	94.6%	90.5%	–
CC(=O)c1nc(Nc2ccc(C)cc2)sc1C	102%	74.4%	102%	81.6%	102%	87.9%	66.2%	96.1%	95.6%	–
COc1ccc(-c2ccc3c(c2)sc2nc(-c4ccc(F)cc4)cn23)cc1	73.4%	82.6%	87.9%	81%	92.9%	100%	76.8%	–	98.8%	–
COc1ccc2oc3c(C)c4c(c(C)c3c2c1)C(=O)N(Cc1ccccc1)C4=O	105%	92.9%	89.8%	80.7%	88.3%	81.1%	109%	106%	–	–
C[C@@]1(CCC#N)[C@H]2CC[C@@H]3[C@H]4[C@H](C(=O)/C=C/c5cccnc5)CC[C@]4(C#N)CC[C@@]3(C)[C@]2(C)CC[C@H]1C(=O)/C=C/c1cccnc1	77.7%	98.1%	65.4%	87.3%	56.3%	68.7%	99%	11.7%	–	–
O=c1c2c3c(sc2n2c(-c4cc(-c5ccccc5)nn4-c4ccccc4)nnc2n1Cc1ccccc1)CCCC3	102%	101%	98%	36.7%	106%	20.9%	141%	19.1%	–	–
C=CC(=O)Nc1cccc(Oc2nccc(Nc3nnc(C4CC4)s3)n2)c1	108%	104%	87.4%	72.4%	97.7%	92.3%	101%	75.7%	–	–
C=C1C(=O)O[C@H]2[C@H]1CC/C(COC(=O)C(=O)c1cn(C)c3ccc(OC)cc13)=C\CC[C@@]1(C)O[C@@H]21	-47.2% (active)	-17.4% (active)	-51% (active)	-91.9% (active)	-57.8% (active)	-43.6% (active)	-99.5% (active)	-16.6% (active)	–	-61.4% (active)
NC(=S)N/N=C/Cc1ccccc1	106%	89.1%	102%	64.4%	102%	116%	99.8%	78.7%	–	–
O=C(c1ccccc1)c1c(/C=C/c2ccccc2)nc2ccccc2c1/C=C/c1ccc(Br)cc1	110%	102%	92.7%	68.2%	97%	80.9%	79.9%	94.6%	97%	–
CCN(CC)CCN1C(=O)c2c(c(C)c3c(oc4cc(O)ccc43)c2C)C1=O	108%	103%	86.9%	69.2%	49.5%	-92.5% (active)	101%	-33.6% (active)	–	–
COc1cc(OC)cc(C2CC(=O)Nc3c2c(C)nn3-c2nc3ccccc3[nH]2)c1 (configuration not stated)	38.4%	17.7%	20%	13.1%	19.3%	30.3%	-10.1% (active)	-8.06% (active)	4.69% (active)	–
C[n+]1cccc(CC(=O)NO)c1	100%	102%	94.7%	–	98.4%	104%	115%	–	–	94.8%
CCCCCCCCCCCCCCCCCC1=NCCN1CCOC1=C(Cl)C(=O)c2ccccc2C1=O	85.3%	86.7%	78.9%	42.6%	30.2%	8.77% (active)	99.7%	71.7%	57%	–
CCCCCCCCCCCCCCCCCCOc1ccc(CC(=O)OCC[N+]2(C)CCCC2)cc1	117%	100%	97.9%	92.4%	96.8%	84.9%	116%	–	99.1%	–
COc1cc(C2CC(c3cc(OC)c(OCCCOc4ccc(-n5c(/C=C/c6ccccc6)nc6ccccc6c5=O)cc4)c(OC)c3)=NO2)cc(OC)c1OC (configuration not stated)	92.3%	118%	127%	86.7%	91.3%	115%	123%	86%	76.6%	–
Clc1cc(Cl)cc(Nc2ccc3cc(OCCCN4CCOCC4)ccc3n2)c1	63.9%	69.3%	60.1%	26.5%	42%	75.3%	51%	–	12.9%	–
O=C(CSc1nnc(-c2ccc(NC(=O)c3cccnc3)cc2)o1)Nc1cccc(Br)c1	96.5%	88.3%	51.1%	95.9%	99.2%	82.6%	96.2%	84.5%	72.2%	–
Cc1ccc(NS(=O)(=O)c2ccc3c(c2)C(=O)CC(c2ccc(C(=O)C(C)C)cc2)N3)cc1C (configuration not stated)	64.2%	22.7%	76.4%	51.7%	55.1%	55.9%	45.2%	54.5%	50.3%	–
COc1ccc(C(=O)/C=C/c2c(C(F)(F)F)nc3sccn23)cc1OC	80.4%	37.1%	29%	61.1%	26.5%	2.75% (active)	94.7%	-16.6% (active)	–	–
COc1ccc(C2C(c3nn[nH]n3)=C(N)Oc3c2ccc2ccccc32)cc1 (configuration not stated)	61.5%	83.4%	64.9%	45.1%	68.6%	34.3%	26.5%	52.6%	75.3%	–
COc1cccc(-c2nn(-c3ccccc3)cc2-c2ccnc(NCCCNC(=O)c3ccccc3)c2)c1	63.6%	55.8%	67.2%	39.3%	69%	67.3%	59.4%	–	27.7%	–
Cc1cc(Cl)nc(NCc2cc(Nc3ccnc4cc(Cl)ccc34)ccc2F)n1	77.1%	68.1%	52.8%	–	76.1%	75.3%	63.3%	–	28.9%	67.1%
CCOC(=O)c1c(-c2ccc(Cl)cc2)c(C#N)c(=O)n(-c2ccccc2CC)c1N	114%	90.6%	92.1%	–	89.5%	105%	97.5%	70.3%	17.7%	117%
CN(C)c1ccc(-c2ccc3[nH]c(=O)nc(-c4ccccc4)c3c2)cn1	22.8%	–	50.7%	53%	47.9%	49.6%	52.3%	–	–	82.8%

From PubChem BioAssay (NCI)
